Bioassay records: PubChem, Broad Institute
SUMO Mot1 rescue: blocks SUMOylation pathway, rescuing yeast Mot1-301 growth; S. cerevisiae Mot1-301 growth rescue, ATP luminescence, 38.5C; percent above DMSO median, 100 means doubled; growth rescue, % at 18.8 µM; 320,000 compounds, 1% hits;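 active means every valid replicate shows activation above 250% relative to neutral control wells; inactive means the rest, any valid replicate at or below 250%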;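 further: OY570 slx delta 5 strain wells were the positive control but not used for scaling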
Casp6 inh: blocks human caspase-6 cleavage activity; P55212; purified caspase-6, Z-VEID-R110 cleavage fluorescence; 350,000 compounds, 0.53% hits; inhibition, % at 12.5 µM;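 active means mean inhibition across replicates at least about 35%, with every replicate also reaching that limit, limit read from the data; inconclusive means only one of the two criteria met; inactive means neither criterion met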;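 further: 0% = median of neutral control wells and 100% = no fluorescence left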
Target sequence (P55212 24-179 limits assumed): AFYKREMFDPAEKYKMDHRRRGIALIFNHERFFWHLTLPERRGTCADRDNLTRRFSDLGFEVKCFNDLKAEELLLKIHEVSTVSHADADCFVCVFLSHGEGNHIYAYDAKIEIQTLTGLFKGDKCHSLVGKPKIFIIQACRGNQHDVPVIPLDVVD
Target sequence (P55212 194-293 limits assumed): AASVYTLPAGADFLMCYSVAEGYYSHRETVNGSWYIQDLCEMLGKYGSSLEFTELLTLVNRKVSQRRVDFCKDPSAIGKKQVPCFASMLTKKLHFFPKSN
CDK5 p35 inh: CDK5/p35 (human) kinase inhibition | Q00535+Q15078 | Recombinant CDK5/p35, ADP-Glo luminescence, 60 min | inhibition, % at 10 µM | 330,000 compounds, 0.01% hits;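 active means highest replicate inhibition of at least 50% and at least 75% of replicates reaching 50%; inconclusive means only one of the two criteria met; inactive means both criteria failed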;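 further: plate controls were DMSO neutral control for no effect and GW8510 at 10 µM for full effect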
N-glyco inh: blocks N-linked glycosylation in D54 reporter cells | 360,000 compounds, 0.23% hits | D54 ERlucT glycosylation luciferase reporter, 24 h; percent of 100 nM tunicamycin response | reporter increase, % at 12.5 µM;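 active means mean luciferase reporter signal, scaled so untreated is 0 and the glycosylation-blocking control 100, at or above a set limit in every replicate; inconclusive means mean reaches the limit but not every replicate does; inactive means mean below the limit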;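 further: luciferase carries N-glycosylation sites so blocking glycosylation raises the light; 0% = median of neutral control wells and 100% = median of 100 nM tunicamycin wells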
NSD2 inh: inhibitors of human histone methyltransferase NSD2; inhibition, % at 12.5 µM; O96028; AID 743445; 310,000 compounds, 0.54% hits; NSD2 peptide methylation, AlphaScreen, 120 min; in the data active means inhibition above about 50%
ALR inh: inhibitors of human sulfhydryl oxidase ALR | P55789 | 290,000 compounds, 3.8% hits | inhibition, % (test concentration not listed) | AID 485317 | purified ALR, DTT oxidation, H2O2 HRP-luminol luminescence;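 active means mean replicate inhibition above about 79%, with every replicate also reaching it, limit read from the data; inconclusive means only one of the two criteria met; inactive means mean below limit and not every replicate reaching it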
Active calls of the source: *; u = inconclusive; x = no result given. Hits are enriched below; roughly 3.9% of the tested compounds scored in any of these assays.

SMILES	SUMO Mot1 rescue	Casp6 inh	CDK5 p35 inh	N-glyco inh	NSD2 inh	ALR inh
CCSC1(SCC)N=C(N)C2(C#N)C(c3ccccc3)NC3=C(CCC3)C12C#N (centres undefined)	8	x	1	0	0	96*
CCOc1cc(/C=N/NC(=O)c2ccc(NC(=O)C3CC3)cc2)ccc1O	-15	2	2	4	-1	32
Cc1nn(Cc2cccc(C(=O)NN)c2)c(C)c1Cl	-1	1	1	1	0	97*
CCC(=O)Nc1ccc2c(c1)C(=O)N(C)C[C@H](OC)[C@@H](C)CN(C(=O)c1ccccc1F)[C@H](C)CO2	x	-1	x	x	x	x
COc1ccc(CCNC(=S)N2CCN(S(=O)(=O)c3cccc(F)c3)CC2)cc1	351*	1	0	0	-2	-1
COC(=O)C1=C(C)NC(C)=C(C(=O)OC)C1c1ccc(-c2cccc([N+](=O)[O-])c2)o1	-1	-3	3	3	x	7
CN(C)c1ccc(C=Nc2cnn(C)c2C(N)=O)cc1	-3	x	1	6	4	98*
COc1ccc(C2Nc3ccc4ccccc4c3-c3c2c(=O)oc2ccccc32)cc1 (centres undefined)	-8	x	5	109*	-3	-1
COc1ccc(S(=O)(=O)N(C)C[C@H]2Oc3ccc(N(C)C)cc3CC(=O)N([C@@H](C)CO)C[C@@H]2C)cc1	x	3	x	x	x	x
N#CC1=C(N)Oc2n[nH]c(-c3ccc(F)cc3)c2C1c1cccnc1 (centres undefined)	x	x	0	2	1	x
CCCNC(=O)N[C@@H]1CC[C@H](CCn2cc(C3CC3)nn2)O[C@H]1CO	x	-1	x	x	x	x
CS(=O)(=O)Nc1cccc(NC(=O)c2ccc(-n3ccnc3)c3ccoc23)c1	x	3	x	2	23	x
O=C(N/N=C/c1ccc(O)cc1)NC12CC3CC(CC(C3)C1)C2	-3	0	1	-4	x	93*
CC(=O)Nc1cccc(NC(=O)CSc2ncc(-c3ccc(Cl)cc3)n2Cc2ccco2)c1	-1	x	-1	-3	2	92*
Cc1sc(Cc2nc(O)cs2)nc1-c1ccccc1	-17	5	-1	1	4	97*
C[C@@H]1CN([C@H](C)CO)C(=O)c2cccc(NC(=O)Nc3ccc4c(c3)OCO4)c2O[C@H]1CN(C)S(=O)(=O)c1ccc(F)cc1	x	-1	x	x	x	x
O=S(=O)(NCc1cccnc1)c1ccc(Cl)cc1	7	47*	-1	1	1	-8
CCN(CC)S(=O)(=O)c1cccc(-c2csc(C)n2)c1	0	6	-1	0	-3	97*
Cc1c(Cl)cccc1NC(=O)CSc1sc2c(O)cc(=O)[nH]c2c1C#N	20	33	-5	-1	-2	u
C[C@H]1CN([C@@H](C)CO)C(=O)c2cccc(NC(=O)C3CCOCC3)c2O[C@@H]1CN(C)Cc1ccc(-c2ccccc2)cc1	x	-2	x	x	x	x
CCOC(=O)c1sc2ncn(C(C)C(=O)OCC)c(=O)c2c1C (centres undefined)	15	x	2	0	-7	-1
CC1CN(c2nc(-c3ccc(Br)cc3)nnc2-c2ccccc2)CC(C)N1 (centres undefined)	x	x	0	-9	5	97*
CCc1nnc(NC(=O)CSc2nnc(CNC(=O)c3ccccc3F)n2C)s1	-4	-1	0	0	-3	x
COc1ccc(C(=O)Nc2cc(Cl)ccc2C(=O)O)cc1	-18	3	-1	-1	-9	17
N#Cc1c(SCC(=O)Nc2nc3ccccc3s2)sc2c(O)cc(=O)[nH]c12	19	60*	1	0	5	99*
Cc1oc(-c2cccs2)nc1CS(=O)CC(=O)NCCCOC(C)C (centres undefined)	-4	x	0	0	-1	99*
S=C(c1ccc(-c2ccc(Br)cc2)o1)N1CCOCC1	40	1	x	-7	0	-3
O=C(Nc1ccccc1C(=O)N/N=C/c1ccc(O)cc1)c1ccccc1	245	2	5	-3	-1	94*
COc1cc(OC)c(N(C)S(=O)(=O)c2cccc(C(=O)Nc3nc(C)cs3)c2)cc1Cl	x	3	0	-3	-1	x
Cc1ccc(-c2nnc(SCC(=O)N3CCN(c4ccccc4)CC3)o2)cc1	x	x	-1	0	1	-8
